Screening results from PubChem.
ERAP1 inh = human ERAP1 aminopeptidase inhibitors, primary screen, biochemical, single point, plate reader; Endoplasmic reticulum aminopeptidase 1 (Homo sapiens), Q9NZ08; recombinant ERAP1, Leu-AMC fluorescence, 60 min; inhibition, % at 10.7 µM; 340,000 compounds, 0.15% hits; AID 652197, 2013;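 active = mean replicate inhibition of at least 30%, or all replicates individually reaching that 30% level; inactive = mean below 30% and not every replicate reaching it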;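 note: 0% = neutral control wells and 100% = L-leucinethiol positive control wells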
Target sequence (Q9NZ08 whole entry, looked up): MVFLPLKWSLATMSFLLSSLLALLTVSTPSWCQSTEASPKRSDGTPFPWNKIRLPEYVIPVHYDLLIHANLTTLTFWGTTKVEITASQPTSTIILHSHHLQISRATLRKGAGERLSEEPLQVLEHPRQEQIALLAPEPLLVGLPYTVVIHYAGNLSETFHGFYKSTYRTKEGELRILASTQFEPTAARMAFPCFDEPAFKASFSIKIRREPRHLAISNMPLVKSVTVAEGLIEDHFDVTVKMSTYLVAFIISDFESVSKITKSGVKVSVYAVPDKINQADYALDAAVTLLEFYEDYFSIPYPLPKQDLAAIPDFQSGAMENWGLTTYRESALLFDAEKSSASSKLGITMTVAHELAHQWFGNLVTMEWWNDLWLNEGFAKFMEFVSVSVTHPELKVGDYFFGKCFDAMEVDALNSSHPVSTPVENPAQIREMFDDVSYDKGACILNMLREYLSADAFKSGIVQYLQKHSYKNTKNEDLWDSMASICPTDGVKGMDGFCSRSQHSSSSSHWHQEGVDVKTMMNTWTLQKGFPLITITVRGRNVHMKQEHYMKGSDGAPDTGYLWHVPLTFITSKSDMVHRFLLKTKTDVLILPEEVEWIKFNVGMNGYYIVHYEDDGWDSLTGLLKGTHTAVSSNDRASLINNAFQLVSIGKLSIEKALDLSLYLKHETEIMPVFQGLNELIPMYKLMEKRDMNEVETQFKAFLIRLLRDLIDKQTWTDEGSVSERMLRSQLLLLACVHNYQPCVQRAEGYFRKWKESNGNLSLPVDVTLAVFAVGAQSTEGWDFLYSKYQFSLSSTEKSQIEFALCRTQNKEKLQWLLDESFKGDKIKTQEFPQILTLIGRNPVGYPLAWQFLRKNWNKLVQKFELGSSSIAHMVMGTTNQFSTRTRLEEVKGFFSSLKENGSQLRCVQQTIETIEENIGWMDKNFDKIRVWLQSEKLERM
PDI inh = inhibitors of human PDI, primary screen, biochemical, turbidity, single point, plate reader; 350,000 compounds, 0.052% hits; Protein disulfide-isomerase (Homo sapiens), P07237; inhibition, % at 10 µM; PDI insulin aggregation turbidity, A650, 90 min;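 active = mean inhibition across replicates of 30% or more, whatever share of single replicates reach that level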
ERp5 block = inhibitors of ERp5-driven insulin aggregation, primary screen, biochemical, turbidity, absorbance 650 nm, single point. Protein disulfide-isomerase A6 (Homo sapiens), Q15084. 350,000 compounds, 0.05% hits. 90 min. inhibition, % at 9.99 µM. AID 651711, 2012;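 active = mean replicate inhibition above about 25%, with every replicate also reaching it, limit read from the data, passing the limit was not always enough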
SIRT5 block = SIRT5 desuccinylase inhibitors, primary screen, biochemical, fluorescence imaging, single point, set 5; Purified SirT5, succinyl-peptide AMC, trypsin-coupled fluorescence; inhibition, % at 15 µM; 330,000 compounds, 1.1% hits; AID 652115, 2013; in the data active = inhibition above about 15%
Active calls of the source: *; ! = not confirmed by another sample. This is one part of a sample in which hits are shown more often than they occur.

C[C@@H]1CN([C@H](C)CO)C(=O)c2cc(NC(=O)c3ccncc3)ccc2O[C@H]1CN(C)C(=O)Nc1ccccc1 was read as ERAP1 inh 2, ERp5 block -5 and SIRT5 block -2.
`C[C@@H]1CN([C@@H](C)CO)C(=O)c2cc(NC(=O)Nc3ccccc3)ccc2O[C@@H]1CN(C)Cc1ccc(Oc2ccccc2)cc1` gave ERAP1 inh 2, ERp5 block 2 and SIRT5 block 17*.
COC(=O)C(CC#Cc1ccc2c(c1)[C@]1(C(=O)N2)[C@H](C(=O)NC[C@H](O)c2ccccc2)[C@H]2C(=O)O[C@H](c3ccccc3)[C@H](c3ccccc3)N2[C@@H]1c1ccccc1OCCO)C(=O)OC was read as ERAP1 inh -2, ERp5 block -3 and SIRT5 block 19*.
C[C@@H]1CN([C@H](C)CO)C(=O)c2cc(NC(=O)Nc3ccccc3)ccc2O[C@@H]1CN(C)Cc1ccccc1 was read as ERAP1 inh 0, ERp5 block -5 and SIRT5 block 18*.
C[C@H](CO)N1C[C@H](C)[C@@H](CN(C)Cc2ccc(Oc3ccccc3)cc2)Oc2ccc(NC(=O)C3CC3)cc2C1=O was read as ERAP1 inh 0, ERp5 block 3 and SIRT5 block 18*.
For C[C@H](CO)N1C[C@H](C)[C@@H](CN(C)Cc2ccc(Oc3ccccc3)cc2)Oc2ccc(NC(=O)Nc3ccccc3)cc2C1=O the results were ERAP1 inh 2, ERp5 block -1 and SIRT5 block 11.
C[C@@H]1CN([C@@H](C)CO)C(=O)c2cc(NC(=O)c3ccncc3)ccc2O[C@H]1CN(C)Cc1ccc(Oc2ccccc2)cc1 was read as ERAP1 inh -1, ERp5 block -2 and SIRT5 block 16*.
`C[C@@H]1CN([C@H](C)CO)C(=O)c2cc(NC(=O)C3CC3)ccc2O[C@@H]1CN(C)Cc1ccc(Oc2ccccc2)cc1` gave ERAP1 inh -4, ERp5 block 1 and SIRT5 block 11.
COc1ccc(CN(C)C[C@H]2Oc3ccc(NC(=O)C4CCCCC4)cc3CC(=O)N([C@@H](C)CO)C[C@@H]2C)cc1 was read as ERAP1 inh 0, ERp5 block 0 and SIRT5 block 17*.
Screening C[C@H]1CN([C@@H](C)CO)C(=O)c2cc(NC(=O)Nc3ccc4c(c3)OCO4)ccc2O[C@@H]1CN(C)Cc1ccc(C(=O)O)cc1 returned ERAP1 inh 0, ERp5 block -4 and SIRT5 block 4.
For COc1ccc(NC(=O)Nc2ccc3c(c2)CC(=O)N([C@H](C)CO)C[C@H](C)[C@@H](CN(C)Cc2ccc(Oc4ccccc4)cc2)O3)cc1 the results were ERAP1 inh 0, ERp5 block 0 and SIRT5 block 23*.
`C[C@@H]1CN([C@@H](C)CO)C(=O)c2cc(NC(=O)Nc3ccc4c(c3)OCO4)ccc2O[C@@H]1CN(C)Cc1ccc(C(=O)O)cc1` gave ERAP1 inh 1, ERp5 block 39* and SIRT5 block 3.
`O=C1O[C@@H](c2ccccc2)[C@@H](c2ccccc2)N2[C@@H](c3ccccc3OCCO)[C@]3(C(=O)Nc4ccc(C#CC5=CCCCC5)cc43)[C@@H](C(=O)N3CCN(c4ncccn4)CC3)[C@H]12` gave ERAP1 inh -1, ERp5 block -1 and SIRT5 block 17*.
`COc1ccc(NC(=O)Nc2ccc3c(c2)C(=O)N([C@H](C)CO)C[C@@H](C)[C@@H](CN(C)Cc2ccc(Oc4ccccc4)cc2)O3)cc1` gave ERAP1 inh -6, ERp5 block 0 and SIRT5 block 1.
NC(=O)NCC#Cc1ccc2c(c1)[C@]1(C(=O)N2)[C@H](c2ccc(OCCO)cc2)N2[C@H](c3ccccc3)[C@H](c3ccccc3)OC(=O)[C@H]2[C@@H]1C(=O)O was read as ERAP1 inh -3, ERp5 block 7 and SIRT5 block 3.
CCC(=O)Nc1ccc2c(c1)OC[C@H](C)N(C(=O)c1cccnc1)C[C@@H](C)[C@@H](OC)CN(C)C2=O was read as ERAP1 inh -3, ERp5 block 2 and SIRT5 block 3.
CN(C)CC(=O)Nc1ccc2c(c1)[C@H]1C[C@@H](CC(=O)N3CCc4ccccc4C3)O[C@H](CO)[C@H]1O2 was read as ERAP1 inh 0, ERp5 block -1 and SIRT5 block -2.
For COc1cc2c(cc1OC)CN(C(=O)[C@@H]1[C@H]3C(=O)O[C@H](c4ccccc4)[C@H](c4ccccc4)N3[C@H](c3ccc(OCCO)cc3)[C@@]13C(=O)Nc1ccc(C#CCNC(N)=O)cc13)CC2 the results were ERAP1 inh 2, ERp5 block 3 and SIRT5 block 23*.
For C[C@H]1CN([C@@H](C)CO)C(=O)c2cc(NC(=O)C3CC3)ccc2O[C@H]1CN(C)Cc1ccc2c(c1)OCO2 the results were ERAP1 inh 4, ERp5 block -2 and SIRT5 block 3.
For CCC(=O)Nc1ccc2c(c1)C(=O)N(C)[C@H]1CC[C@@H](CC(=O)Nc3cccc(OC)c3)O[C@@H]1CO2 the results were ERAP1 inh 0, ERp5 block 3 and SIRT5 block -2.
COc1ccc(C#Cc2ccc3c(c2)[C@]2(C(=O)N3)[C@H](C(=O)N3CCN(c4ncccn4)CC3)[C@H]3C(=O)O[C@H](c4ccccc4)[C@H](c4ccccc4)N3[C@@H]2c2ccc(OCCO)cc2)cc1 was read as ERAP1 inh 2, ERp5 block 0 and SIRT5 block 23*.
Screening O=C1O[C@@H](c2ccccc2)[C@@H](c2ccccc2)N2[C@@H](c3ccc(OCCO)cc3)[C@]3(C(=O)Nc4ccc(C#CCCO)cc43)[C@@H](C(=O)N3CCN(c4ncccn4)CC3)[C@H]12 returned ERAP1 inh 1, ERp5 block -2 and SIRT5 block -4.
For C[C@H](CO)N1C[C@H](C)[C@@H](CN(C)C(=O)Nc2ccccc2)Oc2ccc(NC(=O)c3ccncc3)cc2C1=O the results were ERAP1 inh 65*!, PDI inh 0, ERp5 block 0 and SIRT5 block 2.
`COc1ccc(NC(=O)Nc2ccc3c(c2)CC(=O)N([C@@H](C)CO)C[C@H](C)[C@H](CN(C)Cc2ccc(Oc4ccccc4)cc2)O3)cc1` gave ERAP1 inh -2, ERp5 block 5 and SIRT5 block 2.
C[C@H](CO)N1C[C@H](C)[C@H](CN(C)C(=O)Nc2ccccc2)Oc2ncccc2C1=O was read as ERAP1 inh 49*, ERp5 block 22 and SIRT5 block -1.
C[C@@H]1CN([C@H](C)CO)C(=O)c2cc(NC(=O)C3CC3)ccc2O[C@@H]1CN(C)Cc1ccc2c(c1)OCO2 was read as ERp5 block -2 and SIRT5 block 17*.
